A selection: hits, their analogues and other compounds. The true share with any hit is near 4.1%.
NSD2 inh: NSD2 histone methyltransferase inhibitors, primary screen, biochemical, AlphaScreen, single concentration, set 2; NSD2 peptide methylation, 120 min; actives 0.54% (n = 310,000); Histone-lysine N-methyltransferase NSD2 (Homo sapiens), O96028; inhibition, % at 12.5 µM; in the data active = inhibition above about 50%
Target sequence (O96028 whole entry, looked up): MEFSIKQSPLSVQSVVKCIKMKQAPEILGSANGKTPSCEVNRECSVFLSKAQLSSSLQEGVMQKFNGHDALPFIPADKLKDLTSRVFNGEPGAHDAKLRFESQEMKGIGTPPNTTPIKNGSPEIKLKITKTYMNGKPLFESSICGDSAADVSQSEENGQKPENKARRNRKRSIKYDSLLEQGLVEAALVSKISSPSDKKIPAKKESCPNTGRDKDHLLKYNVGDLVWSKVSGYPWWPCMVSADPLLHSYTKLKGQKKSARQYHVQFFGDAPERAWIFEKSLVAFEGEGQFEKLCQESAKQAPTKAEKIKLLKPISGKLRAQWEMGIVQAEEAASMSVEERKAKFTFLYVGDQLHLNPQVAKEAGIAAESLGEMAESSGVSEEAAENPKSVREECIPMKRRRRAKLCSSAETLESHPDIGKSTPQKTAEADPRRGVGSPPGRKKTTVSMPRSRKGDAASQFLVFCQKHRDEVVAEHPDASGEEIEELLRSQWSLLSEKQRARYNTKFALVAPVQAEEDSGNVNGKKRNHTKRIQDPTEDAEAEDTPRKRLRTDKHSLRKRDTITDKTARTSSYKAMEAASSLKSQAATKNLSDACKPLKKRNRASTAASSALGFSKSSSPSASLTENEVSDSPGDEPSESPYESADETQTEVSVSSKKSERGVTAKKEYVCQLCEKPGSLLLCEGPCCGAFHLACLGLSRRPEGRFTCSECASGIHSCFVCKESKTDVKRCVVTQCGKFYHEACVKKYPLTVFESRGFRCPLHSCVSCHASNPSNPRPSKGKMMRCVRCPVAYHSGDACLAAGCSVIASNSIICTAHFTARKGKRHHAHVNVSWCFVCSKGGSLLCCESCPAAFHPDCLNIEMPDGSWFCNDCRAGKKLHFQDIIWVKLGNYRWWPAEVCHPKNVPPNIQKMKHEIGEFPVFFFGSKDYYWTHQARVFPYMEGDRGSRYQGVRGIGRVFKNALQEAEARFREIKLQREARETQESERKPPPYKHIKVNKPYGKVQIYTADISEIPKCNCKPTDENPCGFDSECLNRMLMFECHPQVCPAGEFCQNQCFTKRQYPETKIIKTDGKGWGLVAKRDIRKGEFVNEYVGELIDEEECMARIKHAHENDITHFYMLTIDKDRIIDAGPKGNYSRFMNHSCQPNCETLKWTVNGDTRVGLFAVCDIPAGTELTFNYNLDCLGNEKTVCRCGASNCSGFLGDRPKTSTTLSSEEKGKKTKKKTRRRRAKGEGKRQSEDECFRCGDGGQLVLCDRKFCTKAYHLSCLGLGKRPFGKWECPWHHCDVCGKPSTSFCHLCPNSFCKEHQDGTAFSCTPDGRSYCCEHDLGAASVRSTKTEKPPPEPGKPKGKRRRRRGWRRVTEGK
Env fusion inh: inhibitors of HIV-1 Env-driven cell-cell fusion, primary screen, HeLa-JRFL effector, CEM21 target cells, luciferase | inhibition, % at 12.3 µM | actives 1.1% (n = 360,000);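 active = mean replicate inhibition score of at least 50 and every replicate individually at or above 50; inconclusive = only one of the two criteria met; inactive = mean below 50 and not all replicates reaching 50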
ALR inh: inhibitors of human ALR sulfhydryl oxidase, primary screen, biochemical, H2O2 detection, HRP-luminol luminescence, single point; FAD-linked sulfhydryl oxidase ALR (Homo sapiens), P55789; actives 3.8% (n = 290,000); purified ALR, DTT oxidation; inhibition, % (concentration not given with the values);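 active = mean replicate inhibition above about 79%, with every replicate also reaching it, limit read from the data; inconclusive = only one of the two criteria met; inactive = mean below limit and not every replicate reaching it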
CASP6 VEID inh: human caspase-6 inhibitors, primary screen, biochemical, VEID-R110 fluorescence, single point, set 2 | P55212 | purified caspase-6, Z-VEID-R110 cleavage fluorescence | inhibition, % at 12.5 µM | actives 0.53% (n = 350,000);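 active = mean inhibition across replicates at least about 35%, with every replicate also reaching that limit, limit read from the data; inconclusive = only one of the two criteria met; inactive = neither criterion met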
PglD inh: C. jejuni PglD acetyltransferase inhibitors, primary screen, biochemical, DTNB colorimetric, single point. AID 602405, 2012. actives 0.098% (n = 360,000). inhibition, % at 12.5 µM. purified PglD enzyme, DTNB colorimetric CoA detection; in the data active = inhibition above about 16%, passing the limit was not always enough; inconclusive = no clear call, values can overlap the other calls
F508del corr: F508del CFTR correction, initial screen, CFBE line, single point. CFBE cells, YFP halide quenching; stimulated with forskolin plus potentiator P3; % fluorescence drop versus neutral controls. activity (quench increase), % at 7.58 µM. actives 0.36% (n = 350,000);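 active = mean added fluorescence quench of at least 8% versus neutral control, with both replicates also reaching 8%; inconclusive = only one of the mean or replicate conditions met; inactive = mean below 8% and not both replicates reaching 8%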;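 note: cells transiently co-express mutant CFTR-F508del with the halide-sensitive YFP; corrector assay measuring rescue of mutant channel to the surface after 24 h compound exposure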
Large screens that a line does not name were inactive; ! = not active in a repeat; [ ] = another dose, or the depositor's remark.

COc1cccc(-c2cc3c(=O)n(-c4ccccc4)c(=S)[nH]c3s2)c1	none (no result: Env fusion inh, CASP6 VEID inh, F508del corr)
CC1C(=O)NN=C1C(=O)N/N=C\c1ccc(O)cc1O (stereo unspecified)	ALR inh 98 (no result: F508del corr)
CC(C)CCOC(=O)C[N+](C)(C)CCOC1CC2CCC1(C)C2(C)C (stereo unspecified)	Env fusion inh 76 (no result: ALR inh, PglD inh)
Cc1cccn2c(=O)c(C=O)c(N3CCCCC3)nc12	none
O=[N+]([O-])c1cccc(CN2C[C@@]34C=C[C@@H](C[C@@H]3S2(=O)=O)O4)c1	ALR inh 96 (no result: NSD2 inh)
CCc1ccc2[nH]c(=O)c(C(c3nnnn3Cc3ccc(OC)cc3)N3CCOCC3)cc2c1 (stereo unspecified)	Env fusion inh 77.9 (no result: ALR inh, CASP6 VEID inh, F508del corr)
CCCNC(=O)N[C@@H]1CC[C@@H](CCn2cc(C3CCCC3)nn2)O[C@@H]1CO	none (no result: NSD2 inh, ALR inh)
C=CCn1c(C)nnc1SCC(=O)NC1CCCCC1	none
COCc1cc(=O)n2[nH]cc(-c3ccsc3)c2n1	ALR inh 99
N#C[C@H]1[C@@H](c2ccccc2-c2ccc(F)cc2)[C@@H](CO)N1c1ncc(-c2ccccc2)s1	none (no result: NSD2 inh, Env fusion inh, ALR inh, PglD inh)
CCCC#Cc1ccc2c(c1)O[C@H](CN(C)Cc1cccnc1)[C@@H](C)CN([C@@H](C)CO)S2(=O)=O	none (no result: NSD2 inh, ALR inh, F508del corr)
COc1cc(C)c(NC(=S)Nc2cccc(Cl)c2C)cc1OC	ALR inh 91.1 (no result: PglD inh, F508del corr)
Cc1ccc(-c2ccc3c(c2)O[C@H](CN(C)Cc2ccccc2)[C@H](C)CN([C@H](C)CO)S3(=O)=O)cc1	none (no result: NSD2 inh, ALR inh)
COc1cc(-c2n[nH]c(=S)n2/N=C/c2cccn2C)cc(OC)c1OC	ALR inh 97 (no result: PglD inh)
Cc1ccc(S(=O)(=O)N(C)C[C@H]2Oc3ccc(NC(=O)C4CC4)cc3CC(=O)N([C@H](C)CO)C[C@H]2C)cc1	none (no result: NSD2 inh, Env fusion inh, ALR inh)
S=c1[nH]nc(Nc2cccc3ccccc23)s1	ALR inh 97
CCN(CC)c1ccc(CNCc2cccs2)cc1	ALR inh 99 (no result: PglD inh)
C/C(=N/NS(=O)(=O)c1ccc(Br)cc1)c1c[nH]c2ccccc12	Env fusion inh 66
CCOC(=O)c1ccc(N2C(=O)CC(NNC(=O)c3ccc(Br)s3)C2=O)cc1 (stereo unspecified)	none
CCCCNc1cc(NC(C)=O)cc2cc(OC)c(OC)cc12	ALR inh 98.9 (no result: NSD2 inh, Env fusion inh, CASP6 VEID inh, F508del corr)
C=CCn1c(SCC(=O)c2cccs2)nnc1-c1cccc(OC)c1	ALR inh 93 (no result: Env fusion inh, CASP6 VEID inh, F508del corr)
N#C/C(=C\c1cc2ccccc2nc1N1CCOCC1)C(=O)Nc1ccc(N2CCOCC2)cc1	none (no result: Env fusion inh)
CCN(Cc1ccccc1)C(c1ccccn1)c1nnnn1C(C)(C)CC (stereo unspecified)	none (no result: Env fusion inh, CASP6 VEID inh, F508del corr)
C/C=C/c1cnc2c(c1)C(=O)N([C@H](C)CO)C[C@H](C)[C@H](CN(C)Cc1ccc3c(c1)OCO3)O2	none (no result: NSD2 inh, ALR inh, CASP6 VEID inh)
Cc1nn(C)cc1/C=C/C(=O)c1ccc(O)cc1	ALR inh 99 (no result: CASP6 VEID inh, F508del corr)
Cc1cc(C)nc(N2CCN(CC(=O)NCc3ccccc3)CC2)n1	none (no result: CASP6 VEID inh, F508del corr)
COc1cccc(/C=N/NC(=S)NCCc2ccccc2)c1	CASP6 VEID inh 35
CC(=O)Nc1cccc(OCC(O)Cn2cnc3ccccc32)c1 (stereo unspecified)	ALR inh 100 (no result: CASP6 VEID inh, F508del corr)
C[C@H](CO)N1C[C@H](C)[C@H](CN(C)S(=O)(=O)c2ccc(Cl)cc2)OCCCC[C@H](C)Oc2ccc(NS(C)(=O)=O)cc2C1=O	none (no result: NSD2 inh, ALR inh)
Nc1ccc2nc(-c3cc(Cl)c(N)c(Cl)c3)[nH]c2c1	none (no result: ALR inh, CASP6 VEID inh, F508del corr)
CCC(=O)N[C@H]1CC[C@H](CCn2cc(CN(C)C)nn2)O[C@H]1CO	none (no result: NSD2 inh, ALR inh)
Cc1ccc(S(=O)(=O)N(C)C[C@H]2Oc3ccc(NC(=O)C4CC4)cc3CC(=O)N([C@H](C)CO)C[C@@H]2C)cc1	PglD inh 15 (no result: NSD2 inh, Env fusion inh, ALR inh)
O=C(NCc1ccco1)c1cc2c(s1)CSC2	ALR inh 98.8 (no result: NSD2 inh, Env fusion inh, CASP6 VEID inh, PglD inh, F508del corr)
CC(=O)Nc1ccc(C=NNc2ccc([N+](=O)[O-])cc2S(=O)(=O)Nc2ccccc2C(=O)O)cc1	none
c1csc(CNc2nc(-c3cccs3)nc3ccccc23)c1	ALR inh 95.7 (no result: PglD inh)
Cc1cccc(N2CCN(C(=O)C3CCCN(S(=O)(=O)c4cnc[nH]4)C3)CC2C)c1 (stereo unspecified)	ALR inh 98.9 (no result: NSD2 inh, CASP6 VEID inh, F508del corr)
Cc1cc(C)c2cc(CN(Cc3ccco3)C(=S)NCC3CCCO3)c(=O)[nH]c2c1 (stereo unspecified)	ALR inh 96.2 (no result: NSD2 inh, PglD inh)
C[C@@]12C(=O)N(Cc3ccccc3)CC(=O)N1[C@H]1c3ccccc3OC[C@@H]1[C@@H]2c1ccccc1	Env fusion inh 104 (no result: NSD2 inh)
O=C(c1cccc(N2CCNC2=O)c1)N1CCCC(Nc2cccc(F)c2)C1 (stereo unspecified)	none (no result: NSD2 inh)
COc1ccc(-c2cn(CC[C@@H]3CC[C@H](NS(=O)(=O)c4ccccc4C)[C@@H](CO)O3)nn2)cc1	none (no result: NSD2 inh, ALR inh)
COc1ccc2c3c([nH]c2c1)[C@@H](CO)N(Cc1cc(F)ccc1F)CC31CCN(C(C)=O)CC1	none (no result: NSD2 inh, Env fusion inh, ALR inh, CASP6 VEID inh, PglD inh)
O=C(NC(=S)NNC(=O)c1cccs1)c1ccc(Br)o1	ALR inh 99 (no result: Env fusion inh, PglD inh)
CCOC(=O)CC(=O)Nc1ccc(C(=O)OCC)cc1	none (no result: Env fusion inh, CASP6 VEID inh, F508del corr)
COc1ccc(-c2coc3c(C(=O)NCc4ccc(C(F)(F)F)cc4)cccc23)c(C)c1	Env fusion inh 67 (no result: ALR inh)
COCC(=O)N(C)C[C@@H]1Oc2cc(C#CC3CCCC3)ccc2S(=O)(=O)N([C@H](C)CO)C[C@@H]1C	none (no result: NSD2 inh, ALR inh, CASP6 VEID inh, PglD inh)
C[C@@H]1CN([C@@H](C)CO)C(=O)c2cc(NC(=O)NC3CCCCC3)ccc2O[C@H]1CN(C)C(=O)Nc1cccc2ccccc12	none (no result: NSD2 inh, ALR inh)
COc1cc(/C=C2\SC(=Nc3ccc(Cl)c(C(=O)O)c3)NC2=O)c(Br)c(Br)c1O	ALR inh 98, CASP6 VEID inh 35, F508del corr 29
COc1cccc(-c2ccc3c(c2)[C@H]2[C@H](CCN2C(=O)Cc2ccccc2)[C@@H](CO)N3)c1	none (no result: NSD2 inh, Env fusion inh, ALR inh)
C[C@H](CO)N1C[C@H](C)[C@H](CN(C)S(=O)(=O)c2cccc(C#N)c2)OCc2ccccc2-c2c(n(C)c3ccccc23)C1=O	Env fusion inh 57[16.7 µM] (no result: NSD2 inh, ALR inh)
O=C1/C(=C\c2ccc(O)c(O)c2)SC(=S)N1Cc1ccccc1	none
O=C(/C=C/c1cccs1)Nc1sc2c(c1C(=O)O)CCCC2	ALR inh 88
CCOc1ccc(Cl)cc1C1=CC(=O)C[C@H](c2ccc(OC)cc2)C1	F508del corr 9.1 (no result: NSD2 inh)
COc1ccc(Cn2nnnc2C(c2cccnc2)N2CCN(c3ccc(O)cc3)CC2)cc1 (stereo unspecified)	ALR inh 98.4 (no result: NSD2 inh, Env fusion inh, CASP6 VEID inh, F508del corr)

Screens deposited in PubChem by Broad Institute.
